The full data set covers some 8,800 targets. This sample favours those with a hit. About 0.5% of all pairs of compound and target were hits.
Assays:
Experiment in all cases: log2 fold change, soluble protein after heating vs DMSO (PISA); higher = thermal stabilisation; K562 lysate, 10 uM; active = over 0.2 and 3.5 SD of the protein, either way, in both replicates (recomputed)
[1] = compound: CC(=O)c1cnc2ccc(-c3cc(Cl)c(O)c(Cl)c3)nc2c1N[C@H]1CC[C@H](CN(C)C)CC1
In short: (§1)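 To prepare the extract, K562 pellets were dounce-homogenised in PBS pH 7.4 with 1 mM MgCl2, giving crude material at 1 mg/mL protein. This was treated with 10 μM compound for 30 min, then heated in aliquots for 3 min over 48°C-58°C before pooling and addition of NP-40 to 0.5% at 4°C. Centrifugation at 21,000xg for 90 min left soluble protein in the supernatant, which TMTpro 16plex LC-MS/MS quantified with equalised channel sums. Results are log-two fold changes in thermal stability compared with solvent controls, from duplicates.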

[2] = compound: CC(C)(C)Cn1c(N)nc2ccc(-c3[nH]c(C(C)(C)C)nc3-c3ccc(F)cc3)nc21 [ralimetinib]
In short: as §1

[3] = compound: CC(C)(O)CC(=O)NCCn1ccc2ncnc(Nc3ccc(Oc4cccc(C(F)(F)F)c4)c(Cl)c3)c21
In short: as §1

[4] = compound: CC(C)C1=C2N=C(C=C(N2N=C1)NCC3=CC=CC=C3)NCCCCCCN
In short: as §1

[5] = compound: CC1=C(C2=C(C=C1)C(=O)C3=CC=CC=C3N2CCCN)C
In short: as §1

[6] = compound: CC1=C(C=C(C=C1)NC(=O)C2=CC(=CC=C2)C(C)(C)C#N)NC3=CC4=C(C=C3)N=CN(C4=O)C
In short: as §1

[7] = compound: CC1=C(C=C(C=C1)NC(=O)C2=CC(=CC=C2)N(C)C)NC(=O)C3=CC=C(C=C3)O
In short: as §1

[8] = compound: CC1=CC=C(C=C1)SC2=C3C=C(SC3=CN=C2)C(=O)N
In short: as §1

[9] = compound: CC1=C(C(CC(=O)N1)C2=CC=C(C=C2)C(F)(F)F)C(=O)NC3=C(C=C4C(=C3)C=NN4)F
In short: as §1

[10] = compound: C=CC(=O)N1CCC[C@@H](n2nc(-c3ccc(Oc4ccccc4)cc3)c3c(N)ncnc32)C1 [ibrutinib]
In short: as §1

Measured: log2 fold change

CACUL1 (UniProt Q86Y37)
inactive: [1] 0.164 | [2] -0.023 | [3] 0.073 | [4] 0.027 | [5] -0.165 | [6] -0.126 | [7] 0.115 | [8] -0.09

CEBPZOS (UniProt A8MTT3)
UniProt A8MTT3, sequence (A8MTT3 whole entry, looked up): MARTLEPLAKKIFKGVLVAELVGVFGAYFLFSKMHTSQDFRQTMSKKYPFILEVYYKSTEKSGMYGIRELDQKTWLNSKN
inactive: [1] 0.02 | [2] 0.035 | [3] 0.022 | [4] -0.047 | [9] -0.054 | [5] 0.04 | [6] 0.112 | [7] -0.032 | [8] 0.012

CANX (UniProt D6RHJ3)
inactive: [1] -0.013 | [9] 0.021 | [8] -0.008

AVEN (UniProt Q9NQS1)
UniProt Q9NQS1, sequence (Q9NQS1 whole entry, looked up): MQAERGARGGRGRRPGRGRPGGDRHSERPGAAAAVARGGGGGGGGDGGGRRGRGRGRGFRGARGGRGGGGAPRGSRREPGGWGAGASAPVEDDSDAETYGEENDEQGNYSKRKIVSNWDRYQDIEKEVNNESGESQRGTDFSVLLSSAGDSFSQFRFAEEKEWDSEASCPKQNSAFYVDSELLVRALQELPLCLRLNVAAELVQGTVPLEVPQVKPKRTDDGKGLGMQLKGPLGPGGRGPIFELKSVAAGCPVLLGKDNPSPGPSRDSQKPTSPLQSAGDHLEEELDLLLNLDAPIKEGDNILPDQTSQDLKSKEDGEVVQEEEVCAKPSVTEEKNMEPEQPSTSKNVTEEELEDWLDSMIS
inactive: [10] -0.03 | [2] -0.061 | [3] -0.079 | [4] 0.055 | [9] 0.009 | [5] 0.027 | [6] 0.1 | [7] -0.08

BAHCC1 (UniProt Q9P281)
inactive: [1] -0.045 | [4] -0.018 | [9] -0.114 | [5] -0.008 | [6] 0.013 | [8] 0.074

CDKL5 (UniProt O76039)
inactive: [1] 0.088 | [5] -0.351 | [6] 0.111 | [8] -0.019

CDC14A isoform 2 (UniProt Q9UNH5)
UniProt Q9UNH5, sequence (Q9UNH5 whole entry, looked up): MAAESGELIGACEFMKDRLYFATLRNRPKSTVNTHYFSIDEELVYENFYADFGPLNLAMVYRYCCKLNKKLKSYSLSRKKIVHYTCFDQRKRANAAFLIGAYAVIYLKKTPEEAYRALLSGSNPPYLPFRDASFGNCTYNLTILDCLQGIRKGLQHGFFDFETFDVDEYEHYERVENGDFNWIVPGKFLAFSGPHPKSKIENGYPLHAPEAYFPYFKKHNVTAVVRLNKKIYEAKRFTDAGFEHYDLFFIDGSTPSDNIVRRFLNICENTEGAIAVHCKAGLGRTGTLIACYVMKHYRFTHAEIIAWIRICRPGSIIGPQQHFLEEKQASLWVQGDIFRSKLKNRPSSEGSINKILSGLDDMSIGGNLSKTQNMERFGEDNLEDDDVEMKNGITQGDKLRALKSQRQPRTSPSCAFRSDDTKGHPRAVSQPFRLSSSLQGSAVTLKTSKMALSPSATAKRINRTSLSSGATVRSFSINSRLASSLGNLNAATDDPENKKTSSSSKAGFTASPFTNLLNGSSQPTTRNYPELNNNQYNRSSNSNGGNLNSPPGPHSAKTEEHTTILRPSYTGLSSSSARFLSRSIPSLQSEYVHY
inactive: [1] 0.107 | [2] -0.336 | [3] -0.135 | [9] -0.04 | [6] 0.145 | [7] 0.219 | [8] 0.006

BMT2 (UniProt Q1RMZ1)
inactive: [9] 0.586

CASC1 (UniProt Q6TDU7)
UniProt Q6TDU7, sequence (Q6TDU7 whole entry, looked up): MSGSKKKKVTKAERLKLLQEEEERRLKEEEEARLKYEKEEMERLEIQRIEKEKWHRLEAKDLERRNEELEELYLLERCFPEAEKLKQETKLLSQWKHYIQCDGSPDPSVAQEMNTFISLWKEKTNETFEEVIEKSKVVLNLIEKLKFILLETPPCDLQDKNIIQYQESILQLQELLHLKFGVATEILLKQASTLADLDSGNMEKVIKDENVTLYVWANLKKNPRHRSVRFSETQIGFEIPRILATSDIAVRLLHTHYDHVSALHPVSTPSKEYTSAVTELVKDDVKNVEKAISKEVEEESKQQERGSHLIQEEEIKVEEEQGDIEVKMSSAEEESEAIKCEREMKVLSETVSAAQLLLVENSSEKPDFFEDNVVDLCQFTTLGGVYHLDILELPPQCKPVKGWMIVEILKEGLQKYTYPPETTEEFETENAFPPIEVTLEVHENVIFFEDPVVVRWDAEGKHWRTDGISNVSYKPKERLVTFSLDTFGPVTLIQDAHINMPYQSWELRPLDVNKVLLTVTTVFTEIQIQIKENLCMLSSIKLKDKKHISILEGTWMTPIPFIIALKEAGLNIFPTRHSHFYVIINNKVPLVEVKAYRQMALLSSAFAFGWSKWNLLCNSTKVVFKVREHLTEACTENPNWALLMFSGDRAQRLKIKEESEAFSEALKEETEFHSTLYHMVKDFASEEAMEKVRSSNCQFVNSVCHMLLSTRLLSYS
inactive: [10] 0.24 | [2] 0.078 | [3] -0.093 | [7] 0.097

C3AR1 (UniProt Q16581)
UniProt Q16581, sequence (Q16581 whole entry, looked up): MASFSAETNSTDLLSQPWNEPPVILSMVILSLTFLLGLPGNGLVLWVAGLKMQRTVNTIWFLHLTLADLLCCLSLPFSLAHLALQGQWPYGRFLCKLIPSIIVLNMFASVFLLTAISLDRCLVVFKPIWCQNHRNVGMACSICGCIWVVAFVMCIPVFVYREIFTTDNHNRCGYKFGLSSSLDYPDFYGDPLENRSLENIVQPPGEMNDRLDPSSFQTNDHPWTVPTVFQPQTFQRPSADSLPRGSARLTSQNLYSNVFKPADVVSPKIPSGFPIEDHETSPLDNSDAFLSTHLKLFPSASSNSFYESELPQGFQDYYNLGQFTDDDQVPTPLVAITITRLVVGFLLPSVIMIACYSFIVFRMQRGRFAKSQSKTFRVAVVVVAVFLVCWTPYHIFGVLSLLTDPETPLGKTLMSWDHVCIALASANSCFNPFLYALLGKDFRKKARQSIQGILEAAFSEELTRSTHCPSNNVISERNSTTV
inactive: [10] 0.018 | [9] 0.001 | [6] -0.074

ATG10 (UniProt Q9H0Y0)
UniProt Q9H0Y0, sequence (Q9H0Y0 whole entry, looked up): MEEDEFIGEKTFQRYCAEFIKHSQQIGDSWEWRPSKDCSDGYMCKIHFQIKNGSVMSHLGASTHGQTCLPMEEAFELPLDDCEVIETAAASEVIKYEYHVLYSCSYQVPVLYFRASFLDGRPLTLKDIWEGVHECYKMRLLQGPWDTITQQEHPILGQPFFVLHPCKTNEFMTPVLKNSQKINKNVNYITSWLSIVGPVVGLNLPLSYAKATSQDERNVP
inactive: [10] 0.057 | [2] 0.001 | [3] -0.013 | [4] -0.062 | [9] -0.132 | [5] 0.063 | [6] 0.053 | [7] 0.012

ATG4D (UniProt Q86TL0)
inactive: [10] -0.086 | [2] 0.049 | [3] 0.074 | [5] 0.319 | [6] -0.096 | [7] -0.052

CHD9 (UniProt Q3L8U1)
inactive: [2] -0.117 | [3] -0.147 | [4] -0.074 | [9] 0.212 | [5] 0.038 | [6] -0.031 | [7] -0.023

CEP57L1 (UniProt Q8IYX8)
inactive: [10] -0.039 | [2] 0.171 | [3] -0.272 | [4] -0.049 | [9] 0.11 | [5] -0.191 | [6] -0.037 | [7] -0.044

C1orf131 isoform 5 (UniProt Q8NDD1)
UniProt Q8NDD1, sequence (Q8NDD1 whole entry, looked up): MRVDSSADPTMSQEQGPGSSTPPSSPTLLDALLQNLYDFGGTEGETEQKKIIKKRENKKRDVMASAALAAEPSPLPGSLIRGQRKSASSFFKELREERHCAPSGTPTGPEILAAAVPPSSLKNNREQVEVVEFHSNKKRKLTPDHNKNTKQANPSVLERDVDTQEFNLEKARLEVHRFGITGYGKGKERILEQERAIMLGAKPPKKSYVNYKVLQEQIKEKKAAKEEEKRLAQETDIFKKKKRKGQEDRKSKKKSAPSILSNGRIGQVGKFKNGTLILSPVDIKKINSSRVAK
inactive: [1] 0.041 | [2] 0.06 | [3] -0.056 | [4] 0.028 | [9] -0.016 | [5] -0.071 | [6] 0.08 | [7] 0.025 | [8] -0.043

B3GALT6 (UniProt Q96L58)
UniProt Q96L58, sequence (Q96L58 whole entry, looked up): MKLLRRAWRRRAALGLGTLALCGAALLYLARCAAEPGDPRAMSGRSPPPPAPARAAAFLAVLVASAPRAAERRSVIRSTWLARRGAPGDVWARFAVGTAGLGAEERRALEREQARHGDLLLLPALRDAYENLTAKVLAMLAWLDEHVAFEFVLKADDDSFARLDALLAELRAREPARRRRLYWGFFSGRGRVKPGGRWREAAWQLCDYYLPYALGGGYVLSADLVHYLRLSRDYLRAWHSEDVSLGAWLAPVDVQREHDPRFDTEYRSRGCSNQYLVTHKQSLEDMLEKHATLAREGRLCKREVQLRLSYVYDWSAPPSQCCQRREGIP
inactive: [10] -0.025 | [2] 0.065 | [3] 0.23 | [4] -0.025 | [5] -0.112 | [6] -0.168 | [7] -0.046

CDCA8 (UniProt Q53HL2)
UniProt Q53HL2, sequence (Q53HL2 whole entry, looked up): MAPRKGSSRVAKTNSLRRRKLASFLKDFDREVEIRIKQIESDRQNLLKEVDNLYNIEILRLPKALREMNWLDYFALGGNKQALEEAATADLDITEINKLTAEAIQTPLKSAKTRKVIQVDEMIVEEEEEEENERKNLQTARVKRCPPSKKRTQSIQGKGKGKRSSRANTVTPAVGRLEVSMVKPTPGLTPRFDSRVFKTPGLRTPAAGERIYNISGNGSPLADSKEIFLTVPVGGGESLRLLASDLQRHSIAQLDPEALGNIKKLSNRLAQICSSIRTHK
inactive: [10] 0.047 | [4] -0.082 | [9] 0.038 | [5] 0.011

CCND3 (UniProt P30281)
inactive: [10] 0.122 | [2] 0.039 | [3] 0 | [4] 0.032 | [9] -0.104 | [5] -0.063 | [6] -0.021 | [7] -0.067

CDK17 isoform 2 (UniProt Q00537)
UniProt Q00537, sequence (Q00537 whole entry, looked up): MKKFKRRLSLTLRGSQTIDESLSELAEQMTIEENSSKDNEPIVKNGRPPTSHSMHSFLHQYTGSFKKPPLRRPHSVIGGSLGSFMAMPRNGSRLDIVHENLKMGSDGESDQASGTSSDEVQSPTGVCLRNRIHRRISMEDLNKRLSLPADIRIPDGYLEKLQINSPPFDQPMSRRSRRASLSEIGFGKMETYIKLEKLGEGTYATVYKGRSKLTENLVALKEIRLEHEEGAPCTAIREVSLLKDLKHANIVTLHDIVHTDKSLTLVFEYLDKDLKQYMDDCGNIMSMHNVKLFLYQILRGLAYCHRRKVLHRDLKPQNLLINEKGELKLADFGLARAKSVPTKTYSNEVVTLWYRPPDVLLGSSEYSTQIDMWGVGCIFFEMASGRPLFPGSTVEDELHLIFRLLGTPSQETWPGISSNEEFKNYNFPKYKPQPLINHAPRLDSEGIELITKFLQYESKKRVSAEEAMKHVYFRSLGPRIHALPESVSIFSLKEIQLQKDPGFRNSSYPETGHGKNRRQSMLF
inactive: [10] -0.029 | [2] -0.019 | [3] -0.003 | [4] -0.037 | [9] -0.162 | [5] -0.08 | [6] 0.029 | [7] 0.057

BCORL1 isoform 3 (UniProt Q5H9F3)
inactive: [2] -0.07 | [3] 0.075 | [4] 0.074 | [5] 0.001 | [6] -0.321 | [7] -0.01

C8orf88 (UniProt P0DMB2)
inactive: [10] -0.004 | [2] 0.06 | [3] 0.047 | [4] -0.05 | [5] 0.006 | [6] 0.052 | [7] 0.022

ATPSCKMT (UniProt Q6P4H8)
inactive: [10] -0.042 | [2] -0.15 | [3] 0.088 | [5] 0.019 | [6] -0.015 | [7] -0.001

CCP110 (UniProt O43303)
UniProt O43303, sequence (O43303 whole entry, looked up): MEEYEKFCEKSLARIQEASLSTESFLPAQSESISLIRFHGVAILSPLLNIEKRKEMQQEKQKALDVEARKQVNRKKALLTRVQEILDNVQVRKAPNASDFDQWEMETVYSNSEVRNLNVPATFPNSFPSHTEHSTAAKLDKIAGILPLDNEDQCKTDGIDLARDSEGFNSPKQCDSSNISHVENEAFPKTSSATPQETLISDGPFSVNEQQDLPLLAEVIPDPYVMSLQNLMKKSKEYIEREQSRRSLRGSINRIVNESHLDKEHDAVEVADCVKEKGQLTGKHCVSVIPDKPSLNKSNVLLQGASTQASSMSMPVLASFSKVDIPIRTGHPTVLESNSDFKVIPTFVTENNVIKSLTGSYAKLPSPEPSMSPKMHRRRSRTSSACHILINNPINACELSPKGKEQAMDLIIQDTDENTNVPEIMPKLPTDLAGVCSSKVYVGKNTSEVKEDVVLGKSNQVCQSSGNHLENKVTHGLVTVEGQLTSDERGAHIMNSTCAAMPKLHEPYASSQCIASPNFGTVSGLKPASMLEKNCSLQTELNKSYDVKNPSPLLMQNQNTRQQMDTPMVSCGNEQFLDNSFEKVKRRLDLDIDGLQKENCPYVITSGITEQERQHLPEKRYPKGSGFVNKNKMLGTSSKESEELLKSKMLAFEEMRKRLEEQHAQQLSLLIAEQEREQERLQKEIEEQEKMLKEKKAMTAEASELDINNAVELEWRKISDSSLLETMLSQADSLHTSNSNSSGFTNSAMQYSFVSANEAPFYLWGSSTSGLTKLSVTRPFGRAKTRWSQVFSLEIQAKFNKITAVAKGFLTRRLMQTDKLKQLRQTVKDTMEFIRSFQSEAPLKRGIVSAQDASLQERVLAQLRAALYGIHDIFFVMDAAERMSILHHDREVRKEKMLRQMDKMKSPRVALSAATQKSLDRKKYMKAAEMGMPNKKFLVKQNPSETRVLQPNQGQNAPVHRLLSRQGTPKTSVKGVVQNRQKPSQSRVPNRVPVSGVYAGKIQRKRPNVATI
inactive: [10] -0.008 | [2] 0.082 | [3] 0.001 | [4] 0.054 | [5] -0.186 | [6] 0.01 | [7] 0.113

From the supplement of paper PMC10849652
